# Measurements taken from PubChem BioAssay.
# Inconclusive results are not listed. For some of these results: Measured potencies and affinities stand elsewhere. The source made the active and inactive calls. Unless noted, the rule behind the calls is not given here.
# How the values were obtained:
# [1] = biological target: Cell division control protein 42 homolog (Homo sapiens) (UniProt P60953); assay: inhibition of fluorescent GTP binding to constitutively active Cdc42 – biochemical, multiplex bead flow cytometry, Bodipy-FL-GTP, dose response (AID 1333;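 active = fitted half-maximal concentration within the tested dose range, moderate curve steepness, a statistically real signal drop, and little compound fluorescence or tag-binding interference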)
# [2] = biological target: Cell division control protein 42 homolog (Homo sapiens) (UniProt P60953); assay: inhibition of fluorescent GTP binding to wildtype Cdc42 – biochemical, multiplex bead flow cytometry, Bodipy-FL-GTP, dose response (AID 1334;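 active = fitted half-maximal concentration within the tested range, moderate curve steepness, significant signal drop, and little compound fluorescence or bead-linkage interference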); settings: bead-based flow cytometry, Bodipy-FL-GTP binding to GST-Cdc42; at 100 µM (top of the series) unless noted
# [3] = biological target: GTPase HRas (Homo sapiens) (UniProt P01112); assay: Ras wt fluorescent GTP loading blockade – biochemical, wildtype, multiplex bead flow cytometry, dose response (AID 1335;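 active = fitted half-maximal concentration within 10 nM to 100 µM, steepness 0.5 to 2, significant signal drop, low assay interference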); settings: bead-based flow cytometry, Bodipy-GTP binding to GST-Ras; at 100 µM (top of the series) unless noted
# [4] = test system: Ras-related protein Rab-7a (dog), GTP binding; assay: blockers of fluorescent GTP binding to Rab7 – biochemical, wildtype, multiplex bead flow cytometry, dose response (AID 1336)
# [5] = biological target: Ras-related C3 botulinum toxin substrate 1 (Homo sapiens) (UniProt P63000); assay: inhibition of wildtype Rac1 nucleotide loading – biochemical, multiplex bead flow cytometry, dose response (AID 1340;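 active = dose curve with midpoint inside tested range, moderate steepness, plateau gap beyond fit error, low compound glow and bead-link interference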); settings: GST-Rac1 beads, Bodipy-FL-GTP binding; at 100 µM (top of the series) unless noted
# [6] = biological target: GTPase HRas (Homo sapiens) (UniProt P01112); assay: blockade of GTP loading onto mutant Ras – biochemical, activated mutant, multiplex bead flow cytometry, dose response (AID 1341;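 active = dose-response curve with midpoint inside the tested range, moderate steepness, significant amplitude and little compound fluorescence or bead-attachment interference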;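 note: GST-tagged constitutively activated Ras mutant immobilized on beads and multiplexed with other GTPases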)
# [7] = rapamycin-like changes in RPL19A-GFP expression – cell-based, S. cerevisiae, multiplex flow cytometry, primary screen (AID 1862; in the data active = percent of DMSO control GFP below about 86%;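 note: lower values mimic rapamycin by blocking the RPL19A rise seen in DMSO cells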); settings: S. cerevisiae RPL19A-GFP strain, flow cytometry fluorescence, 3 h; at 10 µM; stronger effect = lower value
# [8] = TOR pathway GLN3 branch reporter MEP2-GFP changes – S. cerevisiae, multiplex flow cytometry, primary screen (AID 1867;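 active = GFP response, as percent of the DMSO control, above the screen-wide mean plus 3 SD, about 139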;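 note: median GFP channel fluorescence of barcode-gated MEP2-GFP cells measured by flow cytometry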); settings: S. cerevisiae MEP2-GFP strain, 3 h, at 10 µM, stronger effect = higher value, 100% means same as DMSO wells
# [9] = TOR pathway RTG branch CIT2 reporter changes – S. cerevisiae, GFP fusion, multiplex flow cytometry, primary screen (AID 1870;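 active = percent response above a set limit, the screen-wide mean plus 3 SD, cut at about 130% in these data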;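 note: barcoded CIT2-GFP strain pooled with four other GFP strains with rapamycin as positive control; median GFP fluorescence per well over plate mean of DMSO wells so 100% = DMSO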); settings: S. cerevisiae CIT2-GFP expression, 3 h, at 10 µM, stronger effect = higher value
# [10] = TOR pathway LAP4-GFP level changes – S. cerevisiae, multiplex flow cytometry, primary screen (AID 1873;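 active = GFP signal, as percent of the solvent control, above the screen mean plus 3 SD, about 149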); settings: S. cerevisiae LAP4-GFP expression, 3 h, at 10 µM, stronger effect = higher value
# [11] = yeast AGP1-GFP level changes, GLN3 branch – cell-based, multiplex flow cytometry, S. cerevisiae, primary screen (AID 1887;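 active = GFP signal above the screen-wide mean plus 3 SD, that is over about 124.5% of the solvent control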;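 note: AGP1-GFP fusion strain of S. cerevisiae within a five-strain barcoded multiplex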); settings: 3 h, at 10 µM, stronger effect = higher value
# [12] = reduced mouse 2C T cell binding to pMHC/ICAM-1 vesicles – MLPCN validation set, flow cytometry, LFA-1/ICAM-1 modulator project, pilot screen (AID 2523;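 active = response below a set limit, under 55% cells CD8-positive and vesicle-bound, and CD8 cells' 90th-percentile brightness under 279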;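 for vesicle binding response: mean PE anti-B7-1 fluorescence of CD8+ cells relative to row control; 100% = QL9-loaded vesicles with DMSO vehicle in the same plate row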); settings: 2C mouse CD8+ T cells, at 7 µM, stronger effect = lower value; double positive events: measured here: CD8+/vesicle+ event percentage
# [13] = biological target: Integrin beta-1 (Homo sapiens) + Integrin alpha-4 (Homo sapiens) (UniProt P13612+P05556); assay: alpha4beta1 integrin LIBS antibody binding reduction – U937 cells, HUTS-21 mAb, flow cytometry, validation set, VLA-4 allosteric modulator project, pilot screen (AID 2674;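 active = inhibition above 50%, about 3 SD of the validation set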;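 note: antibody binding induced by the VLA-4 ligand LDV present at three times its Kd; 0% = LDV ligand with antibody and no compound and 100% = antibody without LDV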); settings: HUTS-21 LIBS mAb binding, at 6.7 µM, stronger effect = higher value, binding induced by LDV ligand
# [14] = calorie-restriction mimetic ROS inhibitors, yeast – validation compound set, pilot screen (AID 2706;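 active = superoxide response below 65% of plate, a cut near 3 SD across the whole screen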;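 note: yeast exposed to compound for one week at 30 degrees C before staining; 100% = mean of all compound wells on the same plate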); settings: S. cerevisiae aging, superoxide DHE fluorescence; at 10 µM; stronger effect = lower value
# [15] = biological target: Beta-adrenergic receptor kinase 1 (Homo sapiens) (UniProt P25098); assay: GRK2 binders displacing RNA aptamer, biochemical, validation, human GRK2, bead flow cytometry (AID 488806;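 active = aptamer binding inhibition above 30%, about 3 SD of noise from non-fluorescent compounds; inactive = inhibition at or below 30%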); settings: bead-bound GRK2, FAM-aptamer displacement, at 10 µM, stronger effect = higher value
# [16] = biological target: Beta-2 adrenergic receptor (Homo sapiens) (UniProt P07550); assay: agonist-induced loss of surface beta2AR – cell-based, FAP fluorogen, flow cytometry, validation set, pilot screen (AID 504459;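 active = percent response above 42, roughly 3 SD of non-fluorescent test compounds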;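 note: agonist-driven loss of surface beta2AR via internalization measured by FAP dye flow cytometry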); settings: Am2.2-beta2AR cells, at 10 µM, stronger effect = higher value
# [17] = biological target: AP-2 complex subunit beta (Homo sapiens) (UniProt P63010); assay: beta-arrestin/AP2 interaction blockers – biochemical, validation set, GST-AP2 beads, flow cytometry, pilot screen (AID 504541;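 active = inhibition above 54%, about 3 SD of non-fluorescent compounds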;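 note: AP2 carries R879A mutation and is captured from E. coli lysate; bead-bound FITC arrestin peptide fluorescence measuring arrestin peptide binding to AP2; 0% = DMSO wells and 100% = excess unlabeled arrestin peptide control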); settings: FITC arrestin peptide, at 10 µM, stronger effect = higher value, AP2 beta2 appendage fragment, R879A mutant
# [18] = cytosolic pH regulators acting via V-ATPase – S. cerevisiae, pHLuorin, HTS validation (AID 504600; in the data active = response above about 15%;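 note: plate controls were DMSO for no effect and reference compound for full effect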); settings: V-ATPase proton transport, at 10 µM, stronger effect = higher value
# [19] = test system: anti-desmoglein-3 scFv antibody binding to human DSG3; assay: blockers of pathogenic pemphigus antibody–desmoglein-3 binding – biochemical, validation compound set, bead-based, flow cytometry, pilot screen (AID 588368;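 active = binding below the plate cutoff, the plate median minus 3 SD, with a reading above zero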;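 note: signal is the median channel fluorescence of bead-bound GFP antibody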); settings: Protein G beads, DSG3-Fc, scFv-GFP binding, at 10 µM, stronger effect = lower value
# [20] = Nile Red efflux blockade in pump-expressing yeast – validation compound set, multiplex, phenotypic, pilot screen (AID 588506;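 active = efflux inhibition above 0.42, the validation set average plus 4 SD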;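 note: Nile Red retained in cells so higher fluorescence means more efflux inhibition; 0 = negative control wells and 1 = enniatin B 25 µM full block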); settings: S. cerevisiae pump-expressing triplex, Nile Red efflux flow cytometry; at 10 µM; stronger effect = higher value; the pumps come from Candida albicans
# [21] = biological target: ATP-binding cassette sub-family B member 6 (Homo sapiens) (UniProt Q9NP58); assay: blockers of ABCB6-driven porphyrin uptake – K562-ABCB6 cells, flow cytometry, validation set, pilot screen (AID 588550;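 active = inhibition above the screen-wide mean plus 3 SD, about 51%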;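 note: 0% = DMSO wells and 100% = benzethonium chloride 70 µM positive control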); settings: K562-ABCB6 porphyrin accumulation, 1 h, at 10 µM, stronger effect = higher value
# [22] = AML differentiation inducers, ER-HoxA9 marrow cells – cell-based, GFP/MAC1 double positive, flow cytometry, validation set, primary screen (AID 588685;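 active = differentiation response of at least 50%, scaled between solvent and reference control, from cells with both markers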;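 note: compound exposure lasts four days before antibody staining and flow analysis; 0% = DMSO wells and 100% = 5 µM fulvestrant positive control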); settings: stronger effect = higher value, normalized: vehicle 0, fulvestrant 100
# Chain of GTPase HRas (Homo sapiens) (P01112 whole entry, looked up): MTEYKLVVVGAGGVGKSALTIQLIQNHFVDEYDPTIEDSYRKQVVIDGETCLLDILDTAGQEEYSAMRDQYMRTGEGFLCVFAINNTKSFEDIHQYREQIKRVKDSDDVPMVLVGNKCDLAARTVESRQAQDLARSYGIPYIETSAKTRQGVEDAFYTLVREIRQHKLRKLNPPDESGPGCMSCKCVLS
# Chain of Cell division control protein 42 homolog (Homo sapiens) (P60953 whole entry, looked up): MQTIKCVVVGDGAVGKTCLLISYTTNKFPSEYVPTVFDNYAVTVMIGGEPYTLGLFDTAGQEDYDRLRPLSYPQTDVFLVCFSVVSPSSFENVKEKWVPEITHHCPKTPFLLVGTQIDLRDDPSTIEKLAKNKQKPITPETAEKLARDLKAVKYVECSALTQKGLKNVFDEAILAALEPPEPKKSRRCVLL
# Chain of Beta-2 adrenergic receptor (Homo sapiens) (P07550 whole entry, looked up): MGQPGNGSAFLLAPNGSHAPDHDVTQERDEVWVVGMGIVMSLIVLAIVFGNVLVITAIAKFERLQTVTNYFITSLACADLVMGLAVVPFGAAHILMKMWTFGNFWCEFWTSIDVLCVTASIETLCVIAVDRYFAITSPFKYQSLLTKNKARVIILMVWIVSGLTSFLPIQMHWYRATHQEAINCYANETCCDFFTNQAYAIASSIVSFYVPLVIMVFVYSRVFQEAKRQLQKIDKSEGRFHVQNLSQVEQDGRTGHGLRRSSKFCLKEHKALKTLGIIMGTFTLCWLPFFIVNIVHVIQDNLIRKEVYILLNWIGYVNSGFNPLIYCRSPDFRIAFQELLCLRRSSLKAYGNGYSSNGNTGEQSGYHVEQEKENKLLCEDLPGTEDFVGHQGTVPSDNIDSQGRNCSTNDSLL
# Chain of AP-2 complex subunit beta (Homo sapiens) (P63010 whole entry, looked up, the tested form may be a part, one chain of several): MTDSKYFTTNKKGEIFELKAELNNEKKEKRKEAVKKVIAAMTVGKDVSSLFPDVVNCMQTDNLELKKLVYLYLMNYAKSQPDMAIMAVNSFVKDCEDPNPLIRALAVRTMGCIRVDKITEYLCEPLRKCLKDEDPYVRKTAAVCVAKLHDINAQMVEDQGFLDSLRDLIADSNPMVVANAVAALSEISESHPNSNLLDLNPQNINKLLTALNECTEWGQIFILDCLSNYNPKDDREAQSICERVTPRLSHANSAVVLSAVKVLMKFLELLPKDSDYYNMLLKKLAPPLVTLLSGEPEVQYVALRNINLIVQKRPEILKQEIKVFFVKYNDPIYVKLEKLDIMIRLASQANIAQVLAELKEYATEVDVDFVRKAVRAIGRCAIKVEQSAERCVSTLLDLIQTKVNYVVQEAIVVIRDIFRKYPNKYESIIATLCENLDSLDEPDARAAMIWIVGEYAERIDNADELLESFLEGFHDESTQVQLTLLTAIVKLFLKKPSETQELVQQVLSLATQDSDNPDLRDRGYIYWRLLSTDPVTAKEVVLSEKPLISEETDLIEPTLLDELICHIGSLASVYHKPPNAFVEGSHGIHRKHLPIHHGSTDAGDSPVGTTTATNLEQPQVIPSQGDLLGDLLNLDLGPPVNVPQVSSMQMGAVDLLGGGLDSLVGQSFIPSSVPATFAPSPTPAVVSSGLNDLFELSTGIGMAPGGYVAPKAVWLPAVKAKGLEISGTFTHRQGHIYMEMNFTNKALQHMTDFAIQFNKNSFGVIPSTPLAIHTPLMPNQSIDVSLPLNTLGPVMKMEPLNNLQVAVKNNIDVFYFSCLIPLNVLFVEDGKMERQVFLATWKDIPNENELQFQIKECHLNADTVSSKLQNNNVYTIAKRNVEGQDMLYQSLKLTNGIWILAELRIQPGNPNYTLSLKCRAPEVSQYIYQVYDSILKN
# Chain of ATP-binding cassette sub-family B member 6 (Homo sapiens) (Q9NP58 whole entry, looked up): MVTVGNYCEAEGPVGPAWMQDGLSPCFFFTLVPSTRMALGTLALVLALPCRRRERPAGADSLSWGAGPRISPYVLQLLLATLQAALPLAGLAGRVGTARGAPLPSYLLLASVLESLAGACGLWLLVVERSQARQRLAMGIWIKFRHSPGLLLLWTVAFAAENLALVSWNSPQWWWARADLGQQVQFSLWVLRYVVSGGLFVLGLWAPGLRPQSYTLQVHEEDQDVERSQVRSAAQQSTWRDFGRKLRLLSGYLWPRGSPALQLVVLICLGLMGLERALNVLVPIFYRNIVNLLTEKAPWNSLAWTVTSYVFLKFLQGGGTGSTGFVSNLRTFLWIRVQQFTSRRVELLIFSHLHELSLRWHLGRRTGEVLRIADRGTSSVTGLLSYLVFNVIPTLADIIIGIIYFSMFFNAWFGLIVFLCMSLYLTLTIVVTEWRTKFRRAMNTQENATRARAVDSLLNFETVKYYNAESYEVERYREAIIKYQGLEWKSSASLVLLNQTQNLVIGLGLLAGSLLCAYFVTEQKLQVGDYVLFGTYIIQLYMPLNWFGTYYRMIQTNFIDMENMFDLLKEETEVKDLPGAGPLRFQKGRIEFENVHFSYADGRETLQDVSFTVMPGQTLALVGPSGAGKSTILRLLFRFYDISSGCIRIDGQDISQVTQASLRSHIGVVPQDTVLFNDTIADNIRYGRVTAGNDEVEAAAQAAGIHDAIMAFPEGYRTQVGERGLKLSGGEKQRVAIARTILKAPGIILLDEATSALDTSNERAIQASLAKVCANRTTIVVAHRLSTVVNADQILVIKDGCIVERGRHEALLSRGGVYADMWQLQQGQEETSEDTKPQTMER
# Chain of Integrin beta-1 (Homo sapiens) + Integrin alpha-4 (Homo sapiens) (P05556 whole entry, looked up): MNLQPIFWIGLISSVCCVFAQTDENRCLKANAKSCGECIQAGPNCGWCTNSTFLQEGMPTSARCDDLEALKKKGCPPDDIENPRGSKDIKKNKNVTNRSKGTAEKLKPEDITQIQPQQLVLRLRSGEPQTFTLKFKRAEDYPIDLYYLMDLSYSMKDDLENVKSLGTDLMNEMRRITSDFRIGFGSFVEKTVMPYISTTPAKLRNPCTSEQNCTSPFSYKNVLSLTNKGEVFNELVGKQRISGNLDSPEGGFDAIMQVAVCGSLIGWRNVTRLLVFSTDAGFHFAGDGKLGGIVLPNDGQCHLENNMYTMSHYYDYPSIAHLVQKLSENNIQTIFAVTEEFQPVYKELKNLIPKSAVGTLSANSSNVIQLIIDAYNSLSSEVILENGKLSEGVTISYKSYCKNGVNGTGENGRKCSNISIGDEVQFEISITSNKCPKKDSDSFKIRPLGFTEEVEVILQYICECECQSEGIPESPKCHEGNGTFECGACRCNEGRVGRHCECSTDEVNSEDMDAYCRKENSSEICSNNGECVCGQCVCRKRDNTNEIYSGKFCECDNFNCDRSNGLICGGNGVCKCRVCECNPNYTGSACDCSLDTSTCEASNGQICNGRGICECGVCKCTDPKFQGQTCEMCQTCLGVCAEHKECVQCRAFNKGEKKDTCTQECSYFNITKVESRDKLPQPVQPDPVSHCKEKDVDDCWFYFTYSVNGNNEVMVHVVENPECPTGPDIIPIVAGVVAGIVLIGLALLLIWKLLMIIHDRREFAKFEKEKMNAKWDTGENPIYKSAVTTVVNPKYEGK
# Chain of Integrin beta-1 (Homo sapiens) + Integrin alpha-4 (Homo sapiens) (P13612 whole entry, looked up): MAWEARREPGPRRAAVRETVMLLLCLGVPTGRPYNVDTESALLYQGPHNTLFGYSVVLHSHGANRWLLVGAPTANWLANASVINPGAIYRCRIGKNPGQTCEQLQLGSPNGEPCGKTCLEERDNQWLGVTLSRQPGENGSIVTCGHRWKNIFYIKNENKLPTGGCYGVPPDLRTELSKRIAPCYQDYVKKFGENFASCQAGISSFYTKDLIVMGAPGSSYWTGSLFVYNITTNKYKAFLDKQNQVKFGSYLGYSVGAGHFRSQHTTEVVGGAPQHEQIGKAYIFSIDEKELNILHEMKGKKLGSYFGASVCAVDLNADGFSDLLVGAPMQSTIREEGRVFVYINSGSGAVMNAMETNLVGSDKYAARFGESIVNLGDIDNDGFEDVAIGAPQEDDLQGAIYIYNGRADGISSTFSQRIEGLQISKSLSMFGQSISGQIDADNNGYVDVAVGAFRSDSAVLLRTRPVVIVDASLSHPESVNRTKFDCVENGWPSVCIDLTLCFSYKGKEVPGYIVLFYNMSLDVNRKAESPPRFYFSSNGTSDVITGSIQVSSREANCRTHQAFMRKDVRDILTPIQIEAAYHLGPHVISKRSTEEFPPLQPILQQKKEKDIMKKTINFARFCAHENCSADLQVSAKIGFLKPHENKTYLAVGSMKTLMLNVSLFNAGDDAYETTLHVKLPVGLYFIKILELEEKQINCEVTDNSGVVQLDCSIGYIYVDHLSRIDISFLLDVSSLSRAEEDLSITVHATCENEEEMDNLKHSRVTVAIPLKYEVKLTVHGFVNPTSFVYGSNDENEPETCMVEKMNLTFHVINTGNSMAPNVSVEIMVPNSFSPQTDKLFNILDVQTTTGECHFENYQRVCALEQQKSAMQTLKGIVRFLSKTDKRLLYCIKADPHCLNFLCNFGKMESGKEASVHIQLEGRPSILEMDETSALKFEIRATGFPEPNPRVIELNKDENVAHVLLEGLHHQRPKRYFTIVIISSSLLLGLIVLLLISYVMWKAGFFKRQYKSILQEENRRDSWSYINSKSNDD
smiles,measurement,setting,value
COc1cc(/C=N/Nc2ccc(S(N)(=O)=O)cc2)cc(OC)c1OC,outcome,[1],inactive
same,"fluorescence, percent of control (lower = inhibition)",[2],31.7%
same,"GTP binding, percent of control",[3],75.4%
same,outcome,[4],inactive
same,"GTP binding signal, raw median fluorescence (lower = inhibition) (MCF (arbitrary fluorescence units))",[5],175
same,outcome,[6],inactive
COC(=O)C1=NN(C(=O)c2cccc(Br)c2)C(O)(c2ccc(Cl)cc2)C1 (centres undefined),outcome,[1],inactive
same,"fluorescence, percent of control (lower = inhibition)",[2],31.2%
same,"GTP binding, percent of control",[3],79.1%
same,outcome,[4],inactive
same,"GTP binding signal, raw median fluorescence (lower = inhibition) (MCF (arbitrary fluorescence units))",[5],240
same,outcome,[6],inactive
same,percent of DMSO control GFP,[7],100% (inactive)
same,GFP response vs DMSO,[8],95.1% (inactive)
same,percent response of DMSO control,[9],97.8% (inactive)
same,GFP response vs DMSO,[10],114% (inactive)
same,"GFP response, % of DMSO",[11],89.9% (inactive)
same,double positive events,[12],63.4%
same,vesicle binding response,[12],223% (inactive)
same,inhibition,[13],-83.5% (inactive)
same,superoxide response (% of plate),[14],93.4% (inactive)
same,aptamer binding inhibition,[15],3% (inactive)
same,response,[16],-15.6% (inactive)
same,inhibition,[17],-11.3% (inactive)
same,response,[18],-0.27% (inactive)
same,binding (% of control),[19],109% (inactive)
same,efflux inhibition (fraction of control),[20],-0.1 (inactive)
same,inhibition,[21],-2% (inactive)
same,differentiation response,[22],11% (inactive)
COc1ccccc1NCc1sc(C(=O)O)cc1C,outcome,[1],inactive
same,"fluorescence, percent of control (lower = inhibition)",[2],64.9%
same,"GTP binding, percent of control",[3],86.4%
same,outcome,[4],inactive
same,outcome,[6],inactive
O=C(COc1ncnc2cc([N+](=O)[O-])ccc12)NCCc1ccc(Cl)cc1,outcome,[1],inactive
same,"fluorescence, percent of control (lower = inhibition)",[2],36.6%
same,"GTP binding, percent of control",[3],78.8%
same,outcome,[4],inactive
same,outcome,[6],inactive
CCOC(=O)c1c(NC(=O)C(=O)N/N=C/c2ccc(O)c(OC)c2)sc2c1CCCCC2,outcome,[1],inactive
same,"GTP binding, percent of control",[3],64.6%
same,outcome,[4],inactive
same,"GTP binding signal, raw median fluorescence (lower = inhibition) (MCF (arbitrary fluorescence units))",[5],184
same,outcome,[6],inactive
COc1cccc(NC(=O)COC(=O)/C=C/c2ccc(Cl)cc2Cl)c1,"fluorescence, percent of control (lower = inhibition)",[2],48.4%
same,"GTP binding, percent of control",[3],62%
same,outcome,[4],inactive
same,"GTP binding signal, raw median fluorescence (lower = inhibition) (MCF (arbitrary fluorescence units))",[5],180
same,outcome,[6],inactive
